In the library only some 2.3% were active in any assay of this set; here they are far more common.
Htt clearance – compounds clearing mutant huntingtin protein; HeLa Exon1htt(103Q)mCFP, aggregate imaging; zero = plate's median compound well; hit rate 0.42% among 47,000; inhibition, % at 1.5 µM;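 active means inhibition of aggregate fluorescence above about 70%, also judged a hit by eye on the cell image, limit read from the data, passing the limit was not always enough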;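 further: cells exposed to compound for three days before fixation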
HTR1E agonist – activates the human 5-HT1E serotonin receptor. activation, % at 6 µM. P28566. CHO 5-HT1E Ga15 NFAT-bla reporter, FRET; 0% DMSO wells, 100% control agonist wells. hit rate 0.69% among 65,000;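 active means activation above a set limit, the screen-wide mean activation plus 3 SD, cut at about 8.5% in these data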;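 further: 100% = positive control agonist at 1 µM giving full maximal response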
Target sequence (P28566 whole entry, looked up): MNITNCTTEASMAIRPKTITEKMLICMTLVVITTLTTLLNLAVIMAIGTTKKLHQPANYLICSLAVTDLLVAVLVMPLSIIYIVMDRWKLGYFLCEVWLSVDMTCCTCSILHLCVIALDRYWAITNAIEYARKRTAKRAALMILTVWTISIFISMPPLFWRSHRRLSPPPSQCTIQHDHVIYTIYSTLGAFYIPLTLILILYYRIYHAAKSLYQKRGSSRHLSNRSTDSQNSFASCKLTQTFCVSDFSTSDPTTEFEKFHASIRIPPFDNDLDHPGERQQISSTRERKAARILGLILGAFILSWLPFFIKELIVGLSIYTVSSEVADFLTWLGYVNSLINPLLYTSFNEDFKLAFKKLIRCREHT
5-HT1A blocker – 5-HT1a (human) receptor antagonism; P08908; CHO 5-HT1a Ga15 NFAT-bla reporter, antagonist mode; inhibition, % at 10 µM; hit rate 0.68% among 62,000;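 active means inhibition above the mean of all tested compounds plus 3 SD, cut at about 43% in these data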;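 further: receptor stimulated by 5-CT agonist at 100 nM near EC80; beta-lactamase reporter measured by ratiometric fluorescence of a cleavable substrate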
HTR1A agonist – 5-HT1a (human) receptor agonism. P08908. CHO 5-HT1a Ga15 NFAT-bla reporter, FRET ratio; 0% basal, 100% maximal reference agonist. AID 567. activation, % at 10 µM. hit rate 0.56% among 65,000;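 active means activation above the screen-wide mean activation plus 3 SD, cut at about 19% in these data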;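 further: 0% = DMSO wells and 100% = 5-CT at EC100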
HTR1E antagonist – antagonists of human 5-HT1E serotonin receptor; hit rate 0.99% among 65,000; P28566; inhibition, % at 6 µM; CHO 5-HT1E Ga15 NFAT-bla reporter, FRET, antagonist;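 active means inhibition above a set limit, the mean inhibition across every tested compound plus 3 SD, cut at about 29% in these data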;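 further: signal is the 460 over 535 nm emission ratio of beta-lactamase substrate; 0% = agonist plus DMSO wells and 100% = wells without agonist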
Active calls of the source: *; ? = inconclusive; . = not tested or not shown.

SMILES	Htt clearance	HTR1E agonist	5-HT1A blocker	HTR1A agonist	HTR1E antagonist
C=CCn1c(NCCc2ccccc2)nc2c1c(=O)n(C)c(=O)n2C	-61	1	-5	1	8
Cc1cc(NC(=O)c2cc(C(C)C)on2)nn1Cc1ccc(Cl)cc1	-7	.	.	.	.
O=C(CC1C(=O)NCCN1C(=S)Nc1ccccc1)Nc1ccc2c(c1)OCCO2 (stereo unspecified)	52	.	.	.	.
O=C(CCc1nc(-c2ccccc2F)no1)NCCc1ccccc1Cl	15	15*	4	-2	-18
CCOc1ccc(NC(=O)CCN2CCN(c3ccccc3)CC2)cc1	-59	0	68*	3	23
O=C(CSc1cccs1)Nc1ccc2ccccc2c1	-26	.	.	.	.
CCOc1ccc(N(CC(=O)NCc2cccc(OC)c2)S(=O)(=O)c2c(C)noc2C)cc1	-10	0	-3	0	1
Cc1cc(-c2nn3c(-c4ccccc4)nnc3s2)c2ccccc2n1	.	2	0	-1	30*
Cc1ccc(-c2nc(NC(=O)CSc3nnnn3-c3ccccc3)ns2)cc1	40	0	50*	2	-15
CC1CCN(S(=O)(=O)c2ccc(Cl)cc2)CC1	.	-1	-1	1	9
CCN(CC)c1ccc2cc(C(=O)Nc3ccccn3)c(=O)oc2c1	.	6	.	57*	-32
O=C(CSc1nnc(COc2ccc3c(c2)CCCC3)o1)Nc1ccc(F)cc1	.	9.3*	0	-1	4
CC(C)NCC(O)COc1cccc2[nH]ccc12 (stereo unspecified)	.	8.7*	.	1	-7
COc1cccc(CNc2nc3ccccc3n2CCN2CCCCC2)c1OC	.	1	43*	-2	4
COc1ccc(NS(=O)(=O)c2ccc(OC)c3ccccc23)cn1	.	1	1	1	3
O=C(c1ccco1)N1CCN(CC(O)COc2ccc3oc4ccccc4c3c2)CC1 (stereo unspecified)	45	0	0	29*	-14
Cc1cc(C(=O)OCC(=O)NCc2ccco2)c(C)n1-c1ccc(F)cc1	.	-1	34	-3	37*
Cc1ccc(Cn2cccc(NC(=O)c3ccco3)c2=O)cc1	.	0	8	0	2
CC(C)CC(c1nnnn1CC1CCCO1)N1CCN(c2nc3ccccc3s2)CC1 (stereo unspecified)	.	0	3	-5	-10
COC(=O)/C(=C1/Oc2cc(C)oc(=O)c2S1)C(F)(F)F	.	0	.	-1	78*
C=CCn1c(N(C)C)nc2c1c(=O)[nH]c(=O)n2C	.	1	-11	0	-4
COC(=O)c1[nH]c2cc(C)ccc2c1NC(=O)CN1CCCc2ccccc21	4	2	18	265*	-2
O=C(c1ccccc1)N(Cc1ccccc1)c1ccccn1	.	0	-2	-4	5
COc1cccc(CN(Cc2ccco2)C(c2ccc(F)cc2)c2nnnn2C(C)(C)C)c1 (stereo unspecified)	54	-1	46*	-3	1
CCOc1ccc2c(O)csc2c1	32	0	-12	-2	-5
SMILES	Htt clearance	HTR1E agonist	5-HT1A blocker	HTR1A agonist	HTR1E antagonist
CC(C)OC(=O)c1cccnc1SCc1cc(=O)n2ccccc2n1	-29	1	7	3	5
CCCn1c2ccccc2c2nnc(SCC(=O)OCC)nc21	.	0	0	0	12
O=C(CCc1nc(-c2ccccc2F)no1)NCCN1CCc2ccccc2C1	.	-1	10	6	-2
COc1cccc(NC(=O)CSc2nc3n[nH]c(C)c3c(=N)n2-c2cccc(OC)c2)c1	?	1	-11	2	33*
O=C(CCN1C(=O)c2ccccc2C1=O)N1CCC(c2ccccc2)C1 (stereo unspecified)	38	1	-6	32*	-5
CCCCOc1ccc(C2C3CN(C(=O)OCC)CC=C3C(C#N)=C(N)C2(C#N)C#N)cc1OC (stereo unspecified)	-37	2	-5	46*	-6
c1ccc(Cn2nnc3c(N4CCN(Cc5ccc6c(c5)OCO6)CC4)ncnc32)cc1	-46	0	5	-1	5
CCNc1c2c3c(cccc3n(C)c1=O)C(=O)c1ccccc1-2	.	32*	11	3	21
CSc1nnc(Cn2c(=O)sc3ccccc32)n1-c1ccccc1	-11	1	-2	-4	3
